PubChem BioAssay AID1159580 (chemical genetic matrix, 2015)
About 2,000 (36%) of roughly 5,500 compounds were called active. About 18% were inconclusive and are not listed. No stated cut-off is given here; in the data, active means normalized growth mostly below about 0.91 (no sharp cut-off); inconclusive means no clear call, values can overlap the other calls; inactive means mostly above about 0.92. The list shows a part of the results.

Assay: chemical genetic growth profiling, strain panel (AID 1159580);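 further: tested at 20 µM; growth read once vehicle control cultures reached saturation at 30 °C; 1 = growth at the plate median or of vehicle wells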
Conditions: S. cerevisiae deletion strains, growth OD

Measured: normalized growth

CCc1oc2ccccc2c1C(=O)c1cc(Br)c(O)c(Br)c1
active: locus YHR030C, strain SLT2, stronger effect = lower value 0.0985 | locus YHR079C, strain IRE1, stronger effect = lower value 0.111 | locus YJL095W, strain BCK1, stronger effect = lower value 0.101 | locus YJR066W, strain TOR1, stronger effect = lower value 0.00147 | locus YLR113W, strain HOG1, stronger effect = lower value 0.124 | locus YNL183C, strain NPR1, stronger effect = lower value 0.06 | locus YOR231W, strain MKK1, stronger effect = lower value 0.105 | locus YPL256C, strain CLN2, stronger effect = lower value 0.13
